The values that follow come from paper PMC11062922 (Nature Chemical Biology, 2023).

The test system of assay [1] is AAK1. Details: species or system human, MV4-11 + K-562 + COLO205 + SK-N-BE2 + OVCAR-8. The following applies: read-out: apparent Kd, n = 1.
In assay [2] the test system is BMP2K. Details: species or system human, MV4-11 + K-562 + COLO205 + SK-N-BE2 + OVCAR-8. The following applies: read-out: apparent Kd, n = 1.
The test system of assay [3] is CLK1. Details: species or system human, MV4-11 + K-562 + COLO205 + SK-N-BE2 + OVCAR-8. The conditions noted are these: read-out: apparent Kd, n = 1.
For assay [4], the system named is CLK4. Details: species or system human, MV4-11 + K-562 + COLO205 + SK-N-BE2 + OVCAR-8. The conditions noted are these: read-out: apparent Kd, n = 1.
Assay [5] concerns CSNK2A1;CSNK2A3. Details: species or system human, MV4-11 + K-562 + COLO205 + SK-N-BE2 + OVCAR-8. The following applies: read-out: apparent Kd, n = 1.
Assay [6] deals with CSNK2A2. Details: species or system human, MV4-11 + K-562 + COLO205 + SK-N-BE2 + OVCAR-8. The conditions noted are these: read-out: apparent Kd, n = 1.
The subject of assay [7] is FLT4. Details: species or system human, MV4-11 + K-562 + COLO205 + SK-N-BE2 + OVCAR-8. The conditions noted are these: read-out: apparent Kd, n = 1.
For assay [8], the system named is GAK. Details: species or system human, MV4-11 + K-562 + COLO205 + SK-N-BE2 + OVCAR-8. The following applies: read-out: apparent Kd, n = 1.
Assay [9] has as its system GSK3A. Details: species or system human, MV4-11 + K-562 + COLO205 + SK-N-BE2 + OVCAR-8. The conditions noted are these: read-out: apparent Kd, n = 1.
Assay [10] concerns GSK3B. Details: species or system human, MV4-11 + K-562 + COLO205 + SK-N-BE2 + OVCAR-8. The conditions noted are these: read-out: apparent Kd, n = 1.
Assay [11] deals with MELK. Details: species or system human, MV4-11 + K-562 + COLO205 + SK-N-BE2 + OVCAR-8. The conditions noted are these: read-out: apparent Kd, n = 1.
Assay [12] has as its system NUAK1. Details: species or system human, MV4-11 + K-562 + COLO205 + SK-N-BE2 + OVCAR-8. The conditions noted are these: read-out: apparent Kd, n = 1.
In assay [13] the test system is PAK4. Details: species or system human, MV4-11 + K-562 + COLO205 + SK-N-BE2 + OVCAR-8. The following applies: read-out: apparent Kd, n = 1.
The subject of assay [14] is PKN1. Details: species or system human, MV4-11 + K-562 + COLO205 + SK-N-BE2 + OVCAR-8. The conditions noted are these: read-out: apparent Kd, n = 1.
The subject of assay [15] is PKN3. Details: species or system human, MV4-11 + K-562 + COLO205 + SK-N-BE2 + OVCAR-8. The conditions noted are these: read-out: apparent Kd, n = 1.
The test system of assay [16] is PRKAG1. Details: species or system human, MV4-11 + K-562 + COLO205 + SK-N-BE2 + OVCAR-8. The conditions noted are these: read-out: apparent Kd; compound concentrations: 100 nM and 1000 nM (sheet 'Samples'), CATDS: 2.2079366714636301E-2; n = 1.
Assay [17] has as its target Q6ZSR9 (human, UniProt Q6ZSR9). Details: species or system MV4-11 + K-562 + COLO205 + SK-N-BE2 + OVCAR-8. The conditions noted are these: read-out: apparent Kd, n = 1.
Assay [18] deals with RET. Details: species or system human, MV4-11 + K-562 + COLO205 + SK-N-BE2 + OVCAR-8. The following applies: read-out: apparent Kd, n = 1.
Assay [19] relates to SIK2. Details: species or system human, MV4-11 + K-562 + COLO205 + SK-N-BE2 + OVCAR-8. The conditions noted are these: read-out: apparent Kd, n = 1.
[20] abbreviates: compound concentrations:100 nM and 1000 nM (sheet 'Samples').

Read-outs that look alike come from different tables or passages of the source.

Chain of Q6ZSR9 (Q6ZSR9 whole entry, looked up): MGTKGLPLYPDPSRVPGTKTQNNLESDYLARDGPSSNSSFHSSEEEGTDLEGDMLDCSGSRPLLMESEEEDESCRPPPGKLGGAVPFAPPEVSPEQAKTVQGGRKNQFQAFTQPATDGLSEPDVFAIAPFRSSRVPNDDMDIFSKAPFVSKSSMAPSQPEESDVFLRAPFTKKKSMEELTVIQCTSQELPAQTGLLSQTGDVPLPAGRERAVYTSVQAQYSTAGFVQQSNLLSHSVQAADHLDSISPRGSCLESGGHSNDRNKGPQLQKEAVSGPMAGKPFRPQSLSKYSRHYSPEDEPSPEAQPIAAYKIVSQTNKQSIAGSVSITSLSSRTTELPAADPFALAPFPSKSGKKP

On to `Clc1cc(Cl)cc(Nc2ccnc(Nc3cc(Cl)cc(Cl)c3)n2)c1` [GSK175726A], for which the potency estimated from few doses in assay [1] (compound concentrations: 100 nM and 1000 nM (sheet 'Samples'), CATDS: 1.17801193164304E-2) is 460 nM; in assay [2] (compound concentrations: 100 nM and 1000 nM (sheet 'Samples'), CATDS: 9.0184479884945195E-3) it was 1240 nM; in assay [3] (compound concentrations: 100 nM and 1000 nM (sheet 'Samples'), CATDS: 2.2055974074076602E-2), 111 nM; in [4] (compound concentrations: 100 nM and 1000 nM (sheet 'Samples'), CATDS: 1.3138431378969501E-2), 338 nM; in assay [5] (compound concentrations: 100 nM and 1000 nM (sheet 'Samples'), CATDS: 1.0484195430571001E-2), 672 nM; in assay [6] (compound concentrations: 100 nM and 1000 nM (sheet 'Samples'), CATDS: 1.04904160104555E-2) it was 671 nM. Also, the potency estimated from few doses in assay [7] (compound concentrations: 100 nM and 1000 nM (sheet 'Samples'), CATDS: 8.8646184270887406E-3) was 1350 nM; in assay [8] (compound concentrations: 100 nM and 1000 nM (sheet 'Samples'), CATDS: 2.44642148870544E-2), 92.1 nM; in [9] (compound concentrations: 100 nM and 1000 nM (sheet 'Samples'), CATDS: 1.64548846246832E-2), 197 nM; in assay [10] (compound concentrations: 100 nM and 1000 nM (sheet 'Samples'), CATDS: 1.50283486353895E-2), 242 nM; in [11] (compound concentrations: 100 nM and 1000 nM (sheet 'Samples'), CATDS: 8.4068419636258301E-3) it was 1790 nM; in assay [12] (compound concentrations: 100 nM and 1000 nM (sheet 'Samples'), CATDS: 1.3178024386402599E-2) it was 335 nM. Besides, the potency estimated from few doses in assay [13] (compound concentrations: 100 nM and 1000 nM (sheet 'Samples'), CATDS: 1.1864346361446201E-2) is 450 nM; in assay [14] (compound concentrations: 100 nM and 1000 nM (sheet 'Samples'), CATDS: 8.1278223120285105E-3) it was 2200 nM; in assay [15] (compound concentrations: 100 nM and 1000 nM (sheet 'Samples'), CATDS: 9.6016767734474606E-3) it was 940 nM; in assay [16], 110 nM; in assay [17] (compound concentrations: 100 nM and 1000 nM (sheet 'Samples'), CATDS: 1.1627061095110299E-2), 479 nM; in [18] (compound concentrations: 100 nM and 1000 nM (sheet 'Samples'), CATDS: 1.2674098851270001E-2) it was 373 nM. Also, the potency estimated from few doses in assay [19] (compound concentrations: 100 nM and 1000 nM (sheet 'Samples'), CATDS: 1.3915634821930201E-2) was 291 nM.
Turning to `NCCNS(=O)(=O)c1ccc(-c2ccnc3[nH]ccc23)cc1` [GSK977617A], the potency estimated from few doses in [1] (setting [20]) was 429 nM; in assay [2] (setting [20]), 817 nM; in [3] (setting [20]), 294 nM; in assay [4] (setting [20]) it was 413 nM; in assay [5] (setting [20]), 782 nM; in assay [6] (setting [20]), 766 nM. Further, the potency estimated from few doses in assay [7] (setting [20]) is 1050 nM; in assay [8] (setting [20]), 280 nM; in [9] (setting [20]), 257 nM; in [10] (setting [20]) it was 361 nM; in [11] (setting [20]), 866 nM; in assay [12] (setting [20]), 1100 nM. Also, the potency estimated from few doses is 652 nM in [13] (setting [20]); 485 nM in [14] (setting [20]); 444 nM in assay [15] (setting [20]); 450 nM in [17] (setting [20]); 569 nM in assay [18] (setting [20]); 560 nM in assay [19] (setting [20]).
